This is part of a sample that, as a whole, favours compounds with a hit. Of some 79,000 tested, about 15% had one in any assay. The source made the active and inactive calls. No stated cut-off is given here; in the data, active means growth inhibition above about 70%; inactive means the rest.
Experiments:
[1] = NCI Yeast Anticancer Drug Screen. Data for the rad52 strain (AID 147);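 further: 0% = growth of vehicle-treated control cultures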; settings: S. cerevisiae rad52 mutant growth inhibition, stronger effect = higher value
Outline: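 Screen used a yeast mutant impaired in DNA repair. After compound exposure, growth was measured. Values reflect inhibition compared with vehicle-treated cells.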

[2] = NCI Yeast Anticancer Drug Screen. Data for the wt1 strain (AID 149);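 further: 0% = growth of vehicle-treated wt1 cultures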; settings: S. cerevisiae wt1 strain (SPY 50644) growth inhibition, stronger effect = higher value
Outline: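 Readout: yeast growth inhibition, normalised to vehicle controls, in the wt1 strain exposed to test compounds.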

[3] = NCI Yeast Anticancer Drug Screen. Data for the rad50EPP+ strain (AID 151);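 further: 0% = growth of vehicle-treated control cultures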; settings: S. cerevisiae rad50 mutant strain, stronger effect = higher value
Outline: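 Exposing the rad50EPP+ strain to each compound, growth was compared with vehicle-only cultures to give inhibition.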

[4] = NCI Yeast Anticancer Drug Screen. Data for the mgt1 strain (AID 153); settings: S. cerevisiae mgt1 mutant growth inhibition, stronger effect = higher value
Outline: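 Genetically defined yeast (mgt1) treated with compound; inhibition of growth expressed against vehicle-treated controls.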

[5] = NCI Yeast Anticancer Drug Screen. Data for the rad50 strain (AID 155);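 further: 0% = growth of vehicle-only cultures of the same strain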; settings: S. cerevisiae rad50 strain growth inhibition, stronger effect = higher value
Outline: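 Compounds were tested on a yeast strain with an engineered DNA damage repair alteration; the reported value is growth inhibition normalised to vehicle treatment.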

[6] = NCI Yeast Anticancer Drug Screen. Data for the mec2-1 strain (AID 157); settings: S. cerevisiae mec2-1 strain, stronger effect = higher value
Outline: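 Readout is yeast growth inhibition, normalised to vehicle-treated controls, in the mec2-1 strain exposed to compound.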

[7] = NCI Yeast Anticancer Drug Screen. Data for the rad14 strain (AID 159);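 further: 0% = growth of vehicle-treated control cultures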; settings: S. cerevisiae rad14 strain growth inhibition, stronger effect = higher value
Outline: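 Compound-treated yeast with a defined DNA-repair lesion; growth inhibition normalised to vehicle-treated cultures.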

[8] = NCI Yeast Anticancer Drug Screen. Data for the sgs1 mgt1 strain (AID 161);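 further: 0% = growth of cultures given vehicle only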; settings: S. cerevisiae sgs1 mgt1 strain, stronger effect = higher value
Outline: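 This yeast growth screen uses a strain with defined DNA-repair lesions; compound-treated growth is compared with vehicle-treated growth.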

[9] = NCI Yeast Anticancer Drug Screen. Data for the CLN2oe strain (AID 163);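 further: 0% = growth of vehicle-only control cultures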; settings: S. cerevisiae CLN2oe strain, stronger effect = higher value
Outline: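 Values reflect how much compound exposure reduced yeast growth, referenced to vehicle-exposed cells. Assay organism is a strain with a defined genetic change affecting cell-cycle control.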

[10] = NCI Yeast Anticancer Drug Screen. Data for the cln2 rad14 strain (AID 165);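 further: 0% = growth equal to vehicle treated cultures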; settings: S. cerevisiae cln2 rad14 strain, stronger effect = higher value
Outline: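 Relative to vehicle controls, growth inhibition of compound-treated cln2 rad14 yeast was recorded.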

[11] = NCI Yeast Anticancer Drug Screen. Data for the bub3 strain (AID 167); settings: S. cerevisiae bub3 mutant strain, stronger effect = higher value
Outline: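 Growth of a checkpoint-deficient yeast mutant is measured after compound exposure. Values represent inhibition relative to vehicle.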

[12] = NCI Yeast Anticancer Drug Screen. Data for the wt2 strain (AID 169);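 further: 0% = growth of vehicle-treated yeast cultures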; settings: S. cerevisiae wt2 strain growth inhibition, stronger effect = higher value
Outline: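 Values express reduction in yeast growth under compound treatment, referenced to vehicle-treated cells.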

[13] = NCI Yeast Anticancer Drug Screen. Data for the mlh1 strain (AID 171);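 further: 0% = growth of vehicle-treated control cultures of the same strain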; settings: S. cerevisiae mlh1 strain growth inhibition, stronger effect = higher value
Outline: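 Steps: expose the defined-mutant yeast strain to compound; expose a parallel culture to vehicle; measure growth; express compound effect as inhibition relative to the vehicle culture.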

[14] = NCI Yeast Anticancer Drug Screen. Data for the mlh1 rad18 strain (AID 175); settings: S. cerevisiae mlh1 rad18 strain growth inhibition, stronger effect = higher value
Outline: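 Test agents were incubated with a yeast strain of defined genotype (DNA damage repair defect). Inhibition of growth was derived by comparison with vehicle-exposed cultures.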

[15] = NCI Yeast Anticancer Drug Screen. Data for the rad18 strain (AID 177); settings: S. cerevisiae rad18 mutant growth inhibition, stronger effect = higher value
Outline: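 A genetically defined yeast mutant impaired in DNA damage repair was treated with test compounds, then its growth was measured against cultures receiving vehicle alone.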

[16] = NCI Yeast Anticancer Drug Screen. Data for the sgs1 strain (AID 173);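 further: 0% = growth of vehicle-only control cultures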; settings: S. cerevisiae sgs1 mutant, stronger effect = higher value
Outline: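 Treat defined-mutant yeast with compound; measure growth; calculate inhibition relative to vehicle-treated cells.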

[17] = at 5.0 µM (retest, dose inferred, filed as 0.5)
[18] = at 50.0 µM (retest, dose inferred, filed as 5.0)

Measured: growth inhibition

CC[n+]1oc(C(=O)c2ccc(Cl)cc2)c(-c2ccccc2)c1-c1ccccc1.[Cl][Fe]([Cl])([Cl])[Cl]
active: [1]; at 100.0 µM 75% | [3]; at 11.0 µM 75% | [3]; at 33.0 µM 93% | [3]; at 100.0 µM 99% | [5]; [18] 72% | [5]; at 50.0 µM 82% | [5]; at 100.0 µM 77% | [6]; at 50.0 µM 80% | [8]; [18] 79% | [8]; at 50.0 µM 89.3% | [11]; [18] 70% | [13]; at 100.0 µM 74% | [14]; [18] 78% | [14]; at 50.0 µM 94.2% | [15]; at 100.0 µM 79%
inactive: [1]; at 1.2 µM 4% | [1]; at 3.7 µM 15% | [1]; at 11.0 µM 32% | [1]; at 33.0 µM 57% | [2]; at 1.2 µM 1% | [2]; at 3.7 µM -1% | [2]; at 11.0 µM 4% | [2]; at 33.0 µM 20% | [2]; at 100.0 µM 54% | [3]; at 1.2 µM 16% | [3]; at 3.7 µM 37% | [4]; at 1.2 µM -2% | [4]; at 3.7 µM -3% | [4]; at 11.0 µM -3% | [4]; at 33.0 µM -1% | [4]; at 100.0 µM 48% | [5]; at 1.2 µM 5% | [5]; at 3.7 µM 8% | [5]; [17] 36% | [5]; at 11.0 µM 41% | [5]; at 33.0 µM 62% | [6]; at 1.2 µM 3% | [6]; at 3.7 µM 1% | [6]; [17] 22% | [6]; at 11.0 µM 11% | [6]; at 33.0 µM 26% | [6]; [18] 57% | [6]; at 100.0 µM 69% | [7]; at 1.2 µM 2% | [7]; at 3.7 µM 6% | [7]; at 11.0 µM 12% | [7]; at 33.0 µM 28% | [7]; at 100.0 µM 57% | [8]; [17] 34% | [9]; at 1.2 µM 0% | [9]; at 3.7 µM 2% | [9]; at 11.0 µM 7% | [9]; at 33.0 µM 23% | [9]; at 100.0 µM 56% | [10]; [17] 17% | [10]; [18] 57% | [10]; at 50.0 µM 68.2% | [11]; at 1.2 µM -5% | [11]; at 3.7 µM -1% | [11]; [17] 13% | [11]; at 11.0 µM 8% | [11]; at 33.0 µM 25% | [11]; at 50.0 µM 67.5% | [11]; at 100.0 µM 65% | [12]; at 1.2 µM 0% | [12]; at 3.7 µM -2% | [12]; at 11.0 µM -3% | [12]; at 33.0 µM 13% | [12]; at 100.0 µM 59% | [13]; at 1.2 µM 4% | [13]; at 3.7 µM 1% | [13]; at 11.0 µM 9% | [13]; at 33.0 µM 31% | [14]; [17] 27% | [15]; at 1.2 µM 4% | [15]; at 3.7 µM 7% | [15]; at 11.0 µM 24% | [15]; at 33.0 µM 49%

COc1ccc(C(=O)Oc2ccccc2Br)cc1
active: [8]; [18] 78% | [11]; [18] 75%
inactive: [1]; at 1.2 µM 5% | [1]; at 3.7 µM 6% | [1]; at 11.0 µM 3% | [1]; at 33.0 µM 19% | [1]; at 100.0 µM 44% | [2]; at 1.2 µM -5% | [2]; at 3.7 µM -7% | [2]; at 11.0 µM -10% | [2]; at 33.0 µM -10% | [2]; at 100.0 µM -3% | [3]; at 1.2 µM 13% | [3]; at 3.7 µM 22% | [3]; at 11.0 µM 26% | [3]; at 33.0 µM 35% | [3]; at 100.0 µM 62% | [4]; at 1.2 µM -8% | [4]; at 3.7 µM -5% | [4]; at 11.0 µM -7% | [4]; at 33.0 µM -5% | [4]; at 100.0 µM 25% | [5]; at 1.2 µM 8% | [5]; at 3.7 µM 7% | [5]; [17] 5% | [5]; at 11.0 µM 8% | [5]; at 33.0 µM 28% | [5]; [18] 64% | [5]; at 50.0 µM 6.6% | [5]; at 100.0 µM 62% | [6]; at 1.2 µM -5% | [6]; at 3.7 µM -8% | [6]; [17] -20% | [6]; at 11.0 µM -10% | [6]; at 33.0 µM -7% | [6]; [18] 8% | [6]; at 50.0 µM 5.05% | [6]; at 100.0 µM 20% | [7]; at 1.2 µM 3% | [7]; at 3.7 µM -1% | [7]; at 11.0 µM -1% | [7]; at 33.0 µM 10% | [7]; at 100.0 µM 39% | [8]; [17] 0% | [8]; at 50.0 µM 36.1% | [9]; at 1.2 µM -4% | [9]; at 3.7 µM -12% | [9]; at 11.0 µM -18% | [9]; at 33.0 µM -14% | [9]; at 100.0 µM 9% | [10]; [17] 0% | [10]; [18] 16% | [10]; at 50.0 µM -16.3% | [11]; at 1.2 µM 3% | [11]; at 3.7 µM 2% | [11]; [17] 18% | [11]; at 11.0 µM -2% | [11]; at 33.0 µM 5% | [11]; at 50.0 µM 32.4% | [11]; at 100.0 µM 19% | [12]; at 1.2 µM -5% | [12]; at 3.7 µM -13% | [12]; at 11.0 µM -11% | [12]; at 33.0 µM -10% | [12]; at 100.0 µM 0% | [13]; at 1.2 µM -1% | [13]; at 3.7 µM 0% | [13]; at 11.0 µM -2% | [13]; at 33.0 µM 8% | [13]; at 100.0 µM 39% | [16]; at 1.2 µM -18% | [16]; at 3.7 µM -13% | [16]; at 11.0 µM -11% | [16]; at 33.0 µM 3% | [16]; at 100.0 µM 36% | [15]; at 1.2 µM 1% | [15]; at 3.7 µM 2% | [15]; at 11.0 µM 1% | [15]; at 33.0 µM 10% | [15]; at 100.0 µM 53%
